Screening data from PubChem BioAssay.
Only some compounds are listed: those with a hit (about 1.6% of all), similar ones and a draw of the others.
KCNQ2 block = KCNQ2 (rat) channel inhibition. hit rate 1.1% among 310,000. O88943. B-score at 10 µM. CHO-K1 KCNQ2, FluxOR thallium flux, 20 min; active compounds read low;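 active means fluorescence ratio B-score at most minus 3 library SDs, with starting brightness B-score within 2 library SDs, cut at about -5.5 in these data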
KCNQ2 pot = potentiators of rat KCNQ2 potassium channel. O88943. CHO-K1 KCNQ2, FluxOR thallium flux fluorescence; active compounds read high. B-score at 10 µM. hit rate 0.54% among 310,000;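 active means fluorescence ratio B-score at least 3 SD of library B-scores, with initial fluorescence B-score within 3 of them, cut at about 5.3 in these data; same plate scores as AID 2156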;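 further: B-score of peak minus minimum over baseline fluorescence ratio after K+ and Tl+ stimulus; positive B-score means potentiation of KCNQ2 with more thallium influx and brighter signal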
Kir21 conf inh = confirmation of mouse Kir2.1 potassium channel inhibitors | AID 2032 | shares compounds with KCNQ2 pot | Kir2.1-expressing cells, FluxOR thallium flux fluorescence; active compounds read low | hit rate 41% among 2,300 | Tl flux remaining, % of negative control (active compounds read low), % at 10 µM;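 active means Primary-screen hit whose thallium flux fell at least 3 control SD below untreated wells in both duplicates, with normal baseline fluorescence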;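 further: 0% = blank wells without stimulus and 100% = stimulated no-compound controls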
HEK293 ctr = parental HEK293 activity in Kir2.1 inhibitor counter-screen; shares compounds with KCNQ2 pot; parental HEK293 cells, FluxOR thallium flux fluorescence; 0% = unstimulated blank wells; FluxOR signal as % of negative control (100 = no effect), % at 10 µM; hit rate 19% among 2,300;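 active means dye signal at least 3 control SD above or below untreated wells in both duplicates, raw fluorescence within 3, either direction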;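 further: percent is based on the flux ratio of peak minus minimum fluorescence over baseline F0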
CHO-K1 ctr = parental CHO-K1 activity in KCNQ2 potentiator counter-screen. shares compounds with KCNQ2 pot. hit rate 43% among 1,200. parental CHO-K1 cells, FluxOR thallium flux fluorescence; zero = vehicle mean+3SD, 100% = vehicle-minus-blank window. activity increase over 3SD of controls, % at 10 µM;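 active means signal rise of at least 3 SD above the untreated control mean, in both duplicate wells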;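 further: counter screen of KCNQ2 potentiator hits so any rise reflects channel-independent effects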
KCNQ1 sel pot = selectivity of KCNQ2 potentiators: effect on human KCNQ1. shares compounds with KCNQ2 pot. CHO KCNQ1 stable, FluxOR thallium flux fluorescence; beyond 3SD, as % of vehicle-control signal. activation over 3SD threshold, % at 10 µM. hit rate 28% among 1,200. AID 2283;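 active means fluorescence ratio rise of at least 3 SD of vehicle wells above their mean, in both replicate wells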;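 further: 0% = vehicle mean plus 3 SD and 100% = vehicle minus unstimulated blank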
Target sequence (P51787 whole entry, looked up): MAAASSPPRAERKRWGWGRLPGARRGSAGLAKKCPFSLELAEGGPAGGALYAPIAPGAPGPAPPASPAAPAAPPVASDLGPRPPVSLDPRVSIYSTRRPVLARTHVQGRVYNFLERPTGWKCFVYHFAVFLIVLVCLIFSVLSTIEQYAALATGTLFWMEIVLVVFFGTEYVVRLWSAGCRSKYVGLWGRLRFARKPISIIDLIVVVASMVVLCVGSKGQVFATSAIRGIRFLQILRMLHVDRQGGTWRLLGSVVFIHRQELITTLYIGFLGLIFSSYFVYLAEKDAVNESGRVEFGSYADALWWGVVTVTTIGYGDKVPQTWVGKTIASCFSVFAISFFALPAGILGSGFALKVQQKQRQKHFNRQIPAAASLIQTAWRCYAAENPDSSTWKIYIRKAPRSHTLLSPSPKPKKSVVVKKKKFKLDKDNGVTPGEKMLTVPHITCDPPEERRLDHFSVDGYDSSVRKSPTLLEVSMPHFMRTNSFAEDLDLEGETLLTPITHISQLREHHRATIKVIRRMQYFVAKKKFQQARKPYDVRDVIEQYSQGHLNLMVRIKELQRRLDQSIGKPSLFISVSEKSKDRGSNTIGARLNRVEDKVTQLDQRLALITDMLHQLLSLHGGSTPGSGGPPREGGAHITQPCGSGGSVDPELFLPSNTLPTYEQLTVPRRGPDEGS
KCNQ2 pot conf = rat KCNQ2 channel potentiator confirmation | shares compounds with KCNQ2 pot | CHO-KCNQ2 cells, FluxOR thallium flux fluorescence | potentiation, less the hit threshold, % at 10 µM | hit rate 68% among 1,200 | AID 2287;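 active means fluorescence ratio rising 3 SD or more over the vehicle control mean in both replicates, plus primary screen hit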;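 further: peak minus minimum thallium fluorescence divided by baseline after K/Tl stimulus; 0% = vehicle mean plus 3 SD and 100% = vehicle minus unstimulated blank difference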
Kir2-1 sel = selectivity of KCNQ2 potentiators: effect on mouse Kir2.1; activity over 3SD threshold, % at 10 µM; HEK293 Kir2.1, FluxOR thallium flux fluorescence; shares compounds with KCNQ2 pot; hit rate 2% among 1,200;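 active means fluorescence ratio rise of at least 3 SD above the vehicle-control mean, seen in both replicates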;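 further: 0% = vehicle mean plus 3 SD and 100% = vehicle minus no-stimulus blank window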
KCNQ2 W236L pot = rat KCNQ2 W236L mutant potentiation by KCNQ2 potentiators; shares compounds with KCNQ2 pot; CHO KCNQ2-W236L, automated patch clamp current; current increase over 3SD of negative controls (%), active compounds read high, % at 25 µM; hit rate 10% among 940;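 active means current increase at least 3 SD of the untreated controls above them in both duplicate recordings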
* hit, by the source's call; i = inactive; · = no result shown.

SMILES	KCNQ2 block	KCNQ2 pot	Kir21 conf inh	HEK293 ctr	others
CCN(CC)C(=O)Cn1ccc(NC(C)=O)nc1=O	i	0.18	·	·
COc1cccc(-c2cc(C(=O)N3CCN(c4ncccn4)CC3)c3ccccc3n2)c1	i	·	·	·
CCC(C)Sc1cccc(-c2nc3ccc(C)cn3c2NCc2ccccc2)c1 (centres undefined)	i	·	·	·
Cc1ccc2c(cnn2C(=O)CCC(=O)N2CCCCC2)c1	i	0.51	·	·
Cc1ccc(S(=O)(=O)N(C)CC(=O)Nc2nc3ccccc3s2)cc1	i	·	·	·
Cc1ccc2nsnc2c1S(=O)(=O)Nc1cccc2nsnc12	i	6.1*	i	238%*
COc1ccc(CNCC(O)(c2ccccc2)c2ccc(F)cc2)cc1 (centres undefined)	i	·	42%*	i
O=C(OCc1ccc(C(=O)c2ccccc2)cc1)c1cccc(-c2nnc(-c3ccccc3)o2)c1	i	·	·	·
COc1ccc(CN2CCN(C(=O)CC(C)C)CC2)cc1Br	i	·	·	·
Cc1ccc(NC(=O)NCCCc2ccccc2)cc1	i	6.3*	i	i	CHO-K1 ctr=5.9*;KCNQ1 sel pot=71*;KCNQ2 pot conf=-3;Kir2-1 sel=-36;KCNQ2 W236L pot=i
Fc1ccc(-c2csc(NC(=S)Nc3ccccc3)n2)cc1	i	8.8*	i	i	CHO-K1 ctr=26*;KCNQ1 sel pot=-15;KCNQ2 pot conf=-9;Kir2-1 sel=-36;KCNQ2 W236L pot=i
Cc1csc(=O)n1CC(=O)OCC(=O)c1ccc(Br)cc1	i	0.04	·	·
CCn1c(=O)c(C(=O)NCc2ccccn2)c(O)c2ccccc21	i	18*	i	i	CHO-K1 ctr=-20;KCNQ1 sel pot=-24;KCNQ2 pot conf=35*;Kir2-1 sel=-53;KCNQ2 W236L pot=i
O=C(NC1CCCCCC1)C1CC(=O)N(c2ccc(Cl)cc2)C1 (centres undefined)	i	·	·	·
Cc1cc(C)nc(NS(=O)(=O)c2ccc(NC(=O)c3snnc3C)cc2)n1	i	·	·	·
Cc1cc(Oc2ccccc2)nc(SCC(=O)Nc2ccc(Cl)c(Cl)c2)n1	i	5.5*	i	i	CHO-K1 ctr=-26;KCNQ1 sel pot=-10;KCNQ2 pot conf=6.8*;Kir2-1 sel=-35;KCNQ2 W236L pot=i
O=C(COc1ccc2c3c(c(=O)oc2c1)CCCC3)N1CCN(c2ccccc2)CC1	i	·	·	·
CC(C)(C)n1cn[nH]c1=S	i	0.82	·	·
Cc1ccc(S(=O)(=O)Nc2cccc3ncccc23)cc1	i	·	·	·
Nc1ccc(S(=O)(=O)c2ccccc2)nc1	i	·	·	·
O=C(NC(=S)Nc1ccccc1N1CCOCC1)c1sc2ccccc2c1Cl	i	0.64	·	·
CCOc1cc(CNCCc2ccc(S(N)(=O)=O)cc2)ccc1OCc1ccccc1	i	·	·	·
Cc1ccc(-c2cc(C(=O)N3CCOCC3)c3ccccc3n2)cc1	i	·	·	·
CC(=O)Nc1ccc(/C=N/N2C(=O)NC(C)(c3ccc(OC(F)F)cc3)C2=O)cc1 (centres undefined)	i	18*	i	i	CHO-K1 ctr=-27;KCNQ1 sel pot=11*;KCNQ2 pot conf=24*;Kir2-1 sel=-25;KCNQ2 W236L pot=i
Cc1cc(C)c(OCC(=O)N(Cc2ccccc2)C2CCS(=O)(=O)C2)c(C)c1 (centres undefined)	i	·	·	·
SMILES	KCNQ2 block	KCNQ2 pot	Kir21 conf inh	HEK293 ctr	others
COc1ccccc1C(CNC(=O)C(C)Oc1ccc(Br)cc1)N1CCCC1 (centres undefined)	i	0.14	i	i
CCCCCCCn1c(=N)n(CC(O)c2ccco2)c2ccccc21 (centres undefined)	i	3.2	45%*	i
Cc1cccc2c3c([nH]c12)CCNC3	i	0.11	·	·
COc1ccccc1CN1CC(C(=O)N2CCC(C(=O)c3ccccc3)CC2)CCC1=O (centres undefined)	i	0.77	·	·
O=C(CSc1ccc(F)cc1)Nc1ccccc1N1CCOCC1	i	·	38%*	i
CCn1c(=O)c(C(=O)Nc2ccccc2S(N)(=O)=O)c(O)c2ccccc21	i	8*	i	i	CHO-K1 ctr=53*;KCNQ1 sel pot=-11;KCNQ2 pot conf=11*;Kir2-1 sel=-41;KCNQ2 W236L pot=i
